Assay results reported in PubChem BioAssay (Tox21).
Inconclusive results are not listed. Where a call stands in place of a potency, no number is given. Active and inactive are the calls of the source. Calls come from the whole dose curve.
Potency is the fitted concentration of half-maximal effect.

The compounds below were run against Thyrotropin receptor (Homo sapiens) (UniProt P16473) (assay: qHTS assay to identify small molecule agonists of the thyroid stimulating hormone receptor (TSHR) signaling pathway (AID 1224843; note: nearly all actives have a fitted effect of over 45% in size)). Conditions: TSHR-HEK293 cells, cAMP HTRF, agonist mode, 30 min; series mostly up to 92.4 µM.
Chain of Thyrotropin receptor (Homo sapiens) (P16473 whole entry, looked up): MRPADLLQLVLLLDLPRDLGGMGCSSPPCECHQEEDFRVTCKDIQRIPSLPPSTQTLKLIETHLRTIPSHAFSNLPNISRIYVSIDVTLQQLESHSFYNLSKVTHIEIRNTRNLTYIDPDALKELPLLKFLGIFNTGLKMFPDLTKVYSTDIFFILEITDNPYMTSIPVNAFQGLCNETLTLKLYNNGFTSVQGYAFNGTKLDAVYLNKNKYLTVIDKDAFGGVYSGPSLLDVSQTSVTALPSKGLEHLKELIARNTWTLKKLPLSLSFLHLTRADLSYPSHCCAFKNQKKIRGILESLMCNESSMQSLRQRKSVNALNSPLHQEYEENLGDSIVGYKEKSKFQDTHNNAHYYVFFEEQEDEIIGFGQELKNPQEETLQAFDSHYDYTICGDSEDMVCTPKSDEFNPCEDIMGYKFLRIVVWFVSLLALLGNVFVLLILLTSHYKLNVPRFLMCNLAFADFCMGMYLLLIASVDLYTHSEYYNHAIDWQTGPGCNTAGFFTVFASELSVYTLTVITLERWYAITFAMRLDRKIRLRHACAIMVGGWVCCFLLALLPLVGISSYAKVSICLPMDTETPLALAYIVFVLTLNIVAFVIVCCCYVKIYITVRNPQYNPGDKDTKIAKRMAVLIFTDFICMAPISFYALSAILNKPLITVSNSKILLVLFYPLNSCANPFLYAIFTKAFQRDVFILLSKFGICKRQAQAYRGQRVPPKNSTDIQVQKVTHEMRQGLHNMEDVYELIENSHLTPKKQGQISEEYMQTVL
Excerpt: National Center for Advancing Translational Sciences [NCATS]
NIH Chemical Genomics Center [NCGC]
U.S. Environmental Protection Agency [EPA]
National Institutes of Environmental Health Sciences [NIEHS]
National Toxicology Program [NTP]
U.S. Food and Drug Administration [FDA]
TSHR is the receptor for thyrotropin (thyroid stimulating hormone or TSH), a member of the glycoprotein hormone family. TSH is released by the anterior pituitary gland and is the main regulator of thyroid gland growth and development. Upon binding circulating thyrotropin, a G-protein signal cascade activates adenylyl cyclase and […] cAMP concentration is increased. cAMP is a key second messenger involved extensively in cellular signal transduction pathways associated with the majority of G-protein coupled receptors (GPCRs). The activation of these GPCRs by neurotransmitters, lipids, nucleotides, peptides and hormones results in the activation or the inhibition of plasma membrane-bound adenylate cyclase through heterotrimeric G-proteins. A cell-based TSHR assay was used to screen the Tox21 10K library for compounds that can modulate TSHR in agonist mode.
Tox21 Assay Protocol Summary:
TSHR-Hek293 cells were dispensed at 800 cells/4uL/well in 1536-well white plates using a Multidrop dispenser. […] The plates were incubated at room temperature for 30 min. 2.5 ul/well of cAMP-d2 and 2.5ul/well of anti-cAMP-cryptate was added respectively into the assay plates using a Flying Reagent Dispenser. After 1 hr incubation at room temperature, the fluorescence intensity in the plates was measured using an Envision plate reader. Each test compound was measured at 15 concentrations and in triplicates.
With `Nc1cccc(S(=O)(=O)O)c1` the Potency was “inactive”. In the case of `CN1CCN(C2=Nc3ccccc3Oc3ccc(Cl)cc32)CC1`, the Potency is reported as “inactive”. In the case of `NNS(=O)(=O)c1ccc(Oc2ccc(S(=O)(=O)NN)cc2)cc1`, the Potency is reported as “inactive”. In the case of `CC1=NN(c2cc(Cl)c(S(=O)(=O)O)cc2Cl)C(=O)C1N=Nc1ccc(S(=O)(=O)O)cc1` (stereo not given), the Potency is reported as “inactive”. With `C[C@@H]1CN(c2c(F)c(F)c3c(=O)c(C(=O)O)cn(C4CC4)c3c2F)C[C@H](C)N1` the activation was -4.01% [at 19 µM] (inactive). `OCC(CBr)(CBr)CBr` was tested, and the Potency was “inactive”. With `C=CCCCCCCCCO` the Potency was “inactive”. `Cc1onc(-c2ccccc2)c1C(=O)Cl` was tested, and the Potency was “inactive”. In the case of `CCOc1ccc(NS(=O)(=O)c2ccc(N)cc2)nn1`, the Potency is reported as “inactive”. `ClC(Cl)Cl` was tested, and the Potency was “inactive”. With `O=Cc1ccc(F)c(Br)c1` the Potency was “inactive”. With `OCCN1CCN(CCO)CC1` the Potency was “inactive”. With `O=C(O)c1cccc(Cl)c1Cl` the Potency was “inactive”. `O=C(CC(=O)C(F)(F)F)c1ccccc1` was tested, and the Potency was 17.5 µM (active). For `Cc1nc(-c2ccccn2)ncc1C(=O)Nn1cc(C)c2cc(F)ccc21`, the Potency was “inactive”. With `NC(=O)NS(=O)(=O)c1ccc(Cl)cc1` the Potency was “inactive”. For `ICCc1ccccc1`, the Potency was “inactive”. `CCCCCCn1c(=O)c2c(ncn2C)n(C)c1=O` was tested, and the Potency was “inactive”. `CC(C)C(=O)OCC(C)(C)C(O)C(C)C` (stereo not given) was tested, and the Potency was “inactive”. With `CC/C=C\CCOC(=O)C(C)C` the Potency was “inactive”. In the case of `CCCCOc1cc(C(=O)NCCN(CC)CC)c2ccccc2n1`, the Potency is reported as “inactive”. For `C/C(=N\O)[C@@H](C)NCC(C)(C)CN[C@H](C)/C(C)=N/O`, the Potency was “inactive”. With `CCCCN1C[C@H](O)[C@@H](O)[C@H](O)[C@H]1CO` the Potency was “inactive”. `COc1ccccc1OCC(O)COC(N)=O` (stereo not given) was tested, and the Potency was “inactive”. With `CC(C)=CCC[C@](C)(O)[C@@H]1CC=C(C)CC1` the Potency was “inactive”. For `O=C1CCCCCCCCCCC(=O)OCCO1`, the Potency was “inactive”. For `O=S(=O)(O)C(F)(F)F`, the Potency was “inactive”. For `C=CCc1cc(OC)c(O)c(C(=O)NCCO)c1`, the Potency was “inactive”. With `Cc1ccc([N+](=O)[O-])cc1Cl` the Potency was “inactive”. In the case of `NCCCN1CCN(CCCN)CC1`, the Potency is reported as “inactive”. With `Cc1cc2nc(N)sc2cc1C` the Potency was “inactive”. In the case of `CC1(C)O[C@@H]2C[C@H]3[C@@H]4CCC5=CC(=O)CC[C@]5(C)[C@@]4(F)[C@@H](O)C[C@]3(C)[C@]2(C(=O)CCl)O1`, the Potency is reported as “inactive”. In the case of `CN1C(=O)CC(c2ccccc2)C1=O` (stereo not given), the Potency is reported as “inactive”. With `O=C1Nc2ccc([N+](=O)[O-])cc2C1=O` the Potency was “inactive”. For `COc1cc2c(cc1N)oc1ccccc12`, the Potency was “inactive”. In the case of `CC(=O)Oc1cc(C(C)C)c(OCCN(C)C)cc1C`, the Potency is reported as “inactive”. `OCCN(CCO)CCN(CCO)CCO` was tested, and the Potency was “inactive”. `Oc1ccccc1C=NCc1ccccc1` was tested, and the Potency was “inactive”. For `CCCCCCCCCC/C=C/C#N`, the Potency was “inactive”. In the case of `CCCNC(C)(C)COC(=O)c1ccccc1`, the Potency is reported as “inactive”.
